# Laboratory results published in PubChem BioAssay (NCI).
# The panel holds about 83,000 compounds, 20% with a hit somewhere; the sample as a whole holds those more often.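 The test compound was applied at a single concentration to cells in 96-well plates for 48 hours, and percent growth was recorded.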 A number with no mark means an inactive call. The source made the active and inactive calls. Rule for the calls: active = growth percent below 10; inactive = the rest.
# Tested on: LOX IMVI melanoma
# Assay: NCI-60 one-dose screen, 48 h (100 = growth as untreated, 0 = no growth, -100 = all killed)
# Conditions: 10 µM unless noted
row,SMILES,growth
1,O=C(CSc1nnc(-c2cc(-c3ccccc3)nc3ccccc23)o1)c1ccc(Br)cc1,101%
2,O=c1oc2c(cc1-c1ccc([N+](=O)[O-])cc1)C(O)Oc1ccccc1-2 (stereo not given),98.9%
3,CC(C)Sc1nc(Cl)c(C#N)c(-c2ccc(F)cc2)n1,70.2%
4,Cc1cc(C)cc(S(=O)(=O)n2ccc(-c3ccc4c(c3)CCC(C)(C)O4)n2)c1,95%
5,CCc1nn2c(-c3ccc(Cl)cc3C)c(-c3cc(OC)c(OC)c(OC)c3)nc2s1,77.1%
6,O=C(Nc1cccc(-n2cc(-c3ccncc3)c(-c3cc(O)cc(Cl)c3)n2)c1)Nc1ccc(Cl)c(Cl)c1,-84.7% (active)
7,COc1ccccc1-n1c(-c2ccc(O)cc2C)cn2c3c(=O)[nH]c(=O)n(C)c3nc12,72.6%
8,CCCCCN1C(=O)CCC1=O,102%
9,O=C1NCCc2c1noc2-c1ccccc1,98.7%
10,CCOC(=O)c1cc2oc(/C=C/c3cc(=O)c4cc(Cl)ccc4o3)cc2[nH]1,101%
11,COc1cc(/C=C/C(=O)c2c(C)n([O-])c3ccccc3[n+]2=O)cc(OC)c1OC,50.9%
12,O=C(c1ccccc1)C(CN1CCCCC1)c1ccccc1 (stereo not given),-94.9% (active)
13,c1ccc2c(-c3nc4ccccc4[nH]3)cccc2c1,34.6%
14,COc1cc(/C=C/c2cc(/C=C/c3ccc(O)c(OC)c3)n(C(=O)Cc3ccccc3)n2)ccc1O,5.18% (active)
15,O=C1NC(=O)/C(=C/c2ccc(Cl)cc2Cl)N1,97.3%
16,Nc1nc2c(c(=O)[nH]1)C1(C(=O)Nc3ccccc31)c1c(nc(N)[nH]c1=O)N2,98.2%
17,COc1ccc(NS(=O)(=O)N2CCCCC2)cc1,100%
18,COc1ccc(-c2cc(-c3cccnc3)nc3sc(C(=O)Nc4ccccc4)c(N)c23)cc1OC,60%
19,Cc1cc2c(cc1C)[n+](Cc1ccc3ccccc3c1)cn2Cc1ccc2ccccc2c1,-86.7% (active)
20,CCN(CC)CCCCCCCNc1c2ccc(Cl)cc2nc2ccc(OC)cc12,-7.86% (active)
21,Cc1cc(C(=O)Nc2ccc3cc(CN4CCOCC4)ccc3n2)c(C)n1-c1ccccc1,24.2%
22,COc1cc(Cl)cc(-c2nn(-c3cccc(NC(=O)c4cc(C(F)(F)F)cc(C(F)(F)F)c4)c3)cc2-c2ccncc2)c1,76.1%
23,O=C(NCCNC(=O)Oc1cccc2ccccc12)Oc1cccc2ccccc12,81.9%
24,COC(=O)[C@H](Cc1cn(C)cn1)NC(=O)[C@H](C)NC(=O)Nc1cc(C(F)(F)F)cc(C(F)(F)F)c1,-81% [100 µM] (active)
25,O=C1CNc2cc(Cl)ccc2N1,101%

# Tested on: SK-MEL-28 melanoma
# Assay: as above
# Conditions: 10 µM unless noted
row,SMILES,growth
1,CC(=O)N1N=C(c2ccc(Cl)cc2)CC1c1c(C)nn(-c2ccccc2)c1N(C)Cc1ccccc1 (stereo not given),88.1%
2,CC1(C)CC2(C)CC(=O)C1C(C(=O)O)C2C(=O)O (stereo not given),117%
3,COc1ccc(-c2cnc(SCC(=O)Nc3ccc(-c4nc5ccccc5s4)cc3)n2-c2ccc(OC)cc2)cc1,120%
4,COc1ccc2c(c1)[n+](=O)c(C(=O)/C=C/c1cc(OC)c(OC)c(OC)c1)c(C)n2[O-],69.1%
5,Nc1c(C(=O)Nc2cccc(Cl)c2)sc2nc3c(cc12)C(O)CCC3 (stereo not given),55.8%
6,COc1cccc(-c2nc(-c3ccc(N)cc3)co2)c1,111%
7,O=C(Nc1ccccc1S)c1ccccc1,112%
8,COc1ccc2c(c1)c(CC(=O)[Se]C)c(C)n2C(=O)c1ccc(Cl)cc1,-7.85% (active)
9,Nc1nc(SCc2cccnc2)c2ncn(C3OC(CO)C(O)C3O)c2n1 (stereo not given),111%
10,O=C1c2cc3c(cc2-c2c1c1ccc(Cl)cc1c(=O)n2CCCNCCO)OCO3,-74% (active)
11,N#Cc1c(NC(=O)c2ccco2)[n+]([O-])c2cc(Cl)c(Cl)cc2[n+]1[O-],104%
12,Cc1[nH]ccc2cc3nc4ccccc4c3cc12,54.5%
13,C=C1CC[C@@H]2[C@](C)(COC(C)=O)[C@H](OC(C)=O)CC[C@@]2(C)[C@@H]1CC(NCc1ccccc1)C1=CCOC1=O (stereo not given in full),68.6%
14,COC(=O)c1cc2oc(/C=N\NC(=O)c3cc4oc(C)c(C)c4[nH]3)cc2[nH]1,110%
15,O=C(CSc1nnc(-c2cc(-c3ccccc3)nc3ccccc23)o1)c1ccc(Br)cc1,113%
16,O=c1oc2c(cc1-c1ccc([N+](=O)[O-])cc1)C(O)Oc1ccccc1-2 (stereo not given),99.4%
17,CC(C)Sc1nc(Cl)c(C#N)c(-c2ccc(F)cc2)n1,119%
18,Cc1cc(C)cc(S(=O)(=O)n2ccc(-c3ccc4c(c3)CCC(C)(C)O4)n2)c1,102%
19,CCc1nn2c(-c3ccc(Cl)cc3C)c(-c3cc(OC)c(OC)c(OC)c3)nc2s1,80.8%
20,O=C(Nc1cccc(-n2cc(-c3ccncc3)c(-c3cc(O)cc(Cl)c3)n2)c1)Nc1ccc(Cl)c(Cl)c1,-50.9% (active)

row,SMILES,growth
1,COc1ccccc1-n1c(-c2ccc(O)cc2C)cn2c3c(=O)[nH]c(=O)n(C)c3nc12,104%
2,CCCCCN1C(=O)CCC1=O,110%
3,O=C1NCCc2c1noc2-c1ccccc1,111%
4,CCOC(=O)c1cc2oc(/C=C/c3cc(=O)c4cc(Cl)ccc4o3)cc2[nH]1,91.4%
5,COc1cc(/C=C/C(=O)c2c(C)n([O-])c3ccccc3[n+]2=O)cc(OC)c1OC,79%
6,O=C(c1ccccc1)C(CN1CCCCC1)c1ccccc1 (stereo not given),58.8%
7,c1ccc2c(-c3nc4ccccc4[nH]3)cccc2c1,51.5%
8,COc1cc(/C=C/c2cc(/C=C/c3ccc(O)c(OC)c3)n(C(=O)Cc3ccccc3)n2)ccc1O,-4.66% (active)
9,O=C1NC(=O)/C(=C/c2ccc(Cl)cc2Cl)N1,109%
10,Nc1nc2c(c(=O)[nH]1)C1(C(=O)Nc3ccccc31)c1c(nc(N)[nH]c1=O)N2,112%
11,COc1ccc(NS(=O)(=O)N2CCCCC2)cc1,123%
12,COc1ccc(-c2cc(-c3cccnc3)nc3sc(C(=O)Nc4ccccc4)c(N)c23)cc1OC,73.3%
13,C/C(=C\CCc1ccoc1)CC/C=C(\C)CCCNc1ccc(F)cc1,96.6%
14,Cc1cc2c(cc1C)[n+](Cc1ccc3ccccc3c1)cn2Cc1ccc2ccccc2c1,-91.9% (active)
15,CCN(CC)CCCCCCCNc1c2ccc(Cl)cc2nc2ccc(OC)cc12,-77.4% (active)
16,Cc1cc(C(=O)Nc2ccc3cc(CN4CCOCC4)ccc3n2)c(C)n1-c1ccccc1,27.9%
17,COc1cc(Cl)cc(-c2nn(-c3cccc(NC(=O)c4cc(C(F)(F)F)cc(C(F)(F)F)c4)c3)cc2-c2ccncc2)c1,78.8%
18,O=C(NCCNC(=O)Oc1cccc2ccccc12)Oc1cccc2ccccc12,128%
19,COC(=O)[C@H](Cc1cn(C)cn1)NC(=O)[C@H](C)NC(=O)Nc1cc(C(F)(F)F)cc(C(F)(F)F)c1,-94.4% [100 µM] (active)
20,O=C1CNc2cc(Cl)ccc2N1,107%
